# Screening data as filed in PubChem.
# D1 potentiator: potentiators of human D1 dopamine receptor | hit rate 0.036% among 360,000 | P21728 | AID 504651 | potentiation, % at 10 µM | HEK293 TREx D1 cells, calcium flux, dopamine EC20 potentiation; in the data active means potentiation above about 30%
# DRD3 antagonist: antagonists of human D3 dopamine receptor. P35462. D3R cells, DiscoveRx beta-arrestin luminescence, antagonist mode; stronger effect = lower value. max response, negative = inhibition, %. hit rate 2.5% among 360,000. AID 652054; in the data active means max response below about -50%; inconclusive means no clear call, values can overlap the other calls
#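 Cells plated overnight at 1500 cells/well, then exposed to library compounds with dopamine controls for 90 minutes at 37 degrees C. DiscoveRx reagent added for 30–60 minutes at room temperature; luminescence read, quantitative HTS format.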
# ERG-DNA inh: blocks human ERG Ets domain binding to DNA | Potency, µM (top dose mostly 76.9 µM), actives largely listed as inhibitors | fluorescence polarization, His-ERG Ets domain / labelled DNA | P11308 | hit rate 0.028% among 370,000; active means well fitted inhibition curve with a large enough effect in the polarisation, with a control signal flat; inconclusive means small, poorly fitted or top-dose-only effect, or effect the other way, or a change in a side signal; inactive means no such curve, though single readings can be large or run the other way; the % refers to the polarisation;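 further: polarization taken with two DNA probes labelled with fluorescein and Texas red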
# Target sequence (P11308 whole entry, looked up, the tested form may be a part): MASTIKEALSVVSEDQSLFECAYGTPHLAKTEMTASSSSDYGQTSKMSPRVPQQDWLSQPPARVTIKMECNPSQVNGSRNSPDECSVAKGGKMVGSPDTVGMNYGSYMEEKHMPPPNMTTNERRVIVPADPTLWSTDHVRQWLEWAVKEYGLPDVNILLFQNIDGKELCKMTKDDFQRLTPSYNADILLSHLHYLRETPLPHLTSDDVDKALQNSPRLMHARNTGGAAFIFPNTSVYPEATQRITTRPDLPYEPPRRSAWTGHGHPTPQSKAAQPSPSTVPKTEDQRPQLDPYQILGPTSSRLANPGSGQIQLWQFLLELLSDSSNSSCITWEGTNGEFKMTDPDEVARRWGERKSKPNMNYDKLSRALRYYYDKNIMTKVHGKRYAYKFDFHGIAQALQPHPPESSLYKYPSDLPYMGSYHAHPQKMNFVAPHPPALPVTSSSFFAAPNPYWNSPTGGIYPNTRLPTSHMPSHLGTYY
#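 His-tagged ERG Ets domain (1 uM in the protein solution; 300mM KCl, 50mM Tris-HCl, 1mM EDTA, 1mM DTT, pH 7.5) received compound, then a probe mix of 5 nM fluorescein-DNA and 100nM Texas-615-DNA. Fluorescence polarization was read for both dyes.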
# D1 antag: blocks dopamine activation of the human D1 receptor; activity change, negative = inhibition, % at 10 µM; HEK293 TREx D1 cells, calcium flux, dopamine EC80; stronger effect = lower value; P21728; hit rate 3.2% among 360,000; in the data active means activity change below about -30%
#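 Using tetracycline-induced force-coupled D1 Hek293 cells and a calcium dye, signals were followed for 180 s after compound, then for 180 s after EC80 dopamine, to detect inhibitors.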
# D3 ag: activates the human D3 dopamine receptor; P35462; D3R DiscoveRx beta-arrestin cells, luminescence, 90 min; max activation, %; hit rate 0.58% among 410,000; in the data active means max activation above about 30%
#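 Agonist-mode cell screen: cells plated at 1500/well and incubated overnight at 37 °C, then exposed to library compounds for 90 min at 37 °C. Detection reagent was added for 30–60 min at room temperature, and luminescence was read.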
# D1 agonist: agonists of human D1 dopamine receptor. HEK293 T-REx D1 cells, calcium flux, agonist mode. activation, % at 2 µM. AID 504660. hit rate 1% among 360,000; in the data active means activation above about 30%
#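 Agonism was scored from calcium flux recorded over 180 s (1 read/s) after pintool compound addition, following a 10-cycle baseline. Cells were inducible force-coupled HEK293 TREx D1, plated overnight at 30 C and loaded with no-wash calcium dye.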
# Numbers stand for hits; - = inactive; ? = inconclusive; . = not tested or not shown; ! = a repeat was not active. Hits are enriched below; roughly 6.1% of the tested compounds scored in any of these assays.
SMILES,D1 potentiator,DRD3 antagonist,ERG-DNA inh,D1 antag,D3 ag,D1 agonist
CCn1c(CSc2n[nH]c(N)n2)nc2cc(C(=O)O)ccc21,-,-,16µM,-,-,-
O=C(NC(c1ccccc1)c1ccc2ccccc2n1)C1CCN(Cc2cccc(C(F)(F)F)c2)CC1 (stereo unspecified),.,-63,.,.,-,.
Cc1ccsc1CCNC(=O)C1CCC(=O)N(CCc2cccc(F)c2)C1 (stereo unspecified),-,-,-,-37.2,-,-
COC(=O)c1scc(C)c1NC(=O)c1ccc(Cl)cc1,-,-,-,-,-,-
O=C(NCCNc1ccc([N+](=O)[O-])cc1)c1ccccc1Cl,.,?,.,.,-,.
Cc1ccc(-c2nnn(CC(=O)N(Cc3cccs3)C(C(=O)NCC3CCCO3)c3ccco3)n2)o1 (stereo unspecified),-,-,-,-48.4,-,-
Oc1c(I)cc(Cl)c2cccnc12,-,-71.2,-,-,-,-
COc1ccc(C(=O)CCN2CCc3cc(OC)c(OC)cc3C2)cc1,-,-59,-,-,-,-
O=C(COc1ccc(Cl)cc1)NNC(=S)NCc1ccccc1,-,-,-,-,-,-
CN=c1c([N+](=O)[O-])nn(-c2ccc3c(c2)OCCO3)n1O,-,-,-,-,-,-
c1ccc(SCCCCNC2CCCC2)cc1,-,?,-,-,-,-
O=C(c1cccc(C(=O)N(c2ccccn2)C2CCCCC2)c1)N(c1ccccn1)C1CCCCC1,-,-54,?,-,-,-
CSc1cccc(NC(=O)C2CCCN(S(=O)(=O)c3ccc4c(c3)CCCN4C(C)=O)C2)c1 (stereo unspecified),-,.,-,-32,-,-
CCOC(=O)[C@@H]1[C@H]2COc3ccc(Br)cc3[C@@H]2N2C(=O)N(c3ccc(Br)cc3)C(=O)[C@]12C,-,-,-,-,-,-
Cc1cccc(C(=O)OCC(=O)N(C)C(c2ccccc2)c2ccccc2)c1[N+](=O)[O-],-,-,-,-,-,-
O=c1cc(N2CCCCC2)nc2n1CCCS2,-,-,-,-,34.8,-
COc1ccc(NC(=O)c2ccc(COc3ccccc3Br)o2)cc1OC,-,-,-,-37,-,-
O=C(Nc1ccc(F)c(Cl)c1)c1ccc2c(=O)n3c(nc2c1)CCCCC3,-,-,-,-58.2,-,-
O=C(C1CCN(S(=O)(=O)c2ccccc2)CC1)N1CCN(c2ccccc2F)CC1,-,-,-,-,-,-
C=C(C)C(C)(C#CCN1CCCC1)OC(C)=O (stereo unspecified),-,-72,-,-,-,-
COc1cc(C2C(C#N)=C(C)NC3=C2C(=O)c2ccccc23)cc(OC)c1OC (stereo unspecified),-,-,.,-52.9,-,-
COc1cccc(C(C(=O)NCC2CCCO2)N(C(=O)Cn2nnc3ccccc32)c2ccc(NC(C)=O)cc2)c1OC (stereo unspecified),-,-,-,-,-,-
CCOC(=O)c1ccc(NC(=S)N(CCCN2CCCC(C)C2)Cc2cccs2)cc1 (stereo unspecified),-,-87,-,-,-,-
O=C(Nc1nnc(-c2ccccc2)s1)c1cc(S(=O)(=O)N2CCOCC2)c(Cl)cc1Cl,-,-70,-,-,-,-
O=C(C(Cc1ccccc1)n1cccc1)N1CCN(c2ccccc2)CC1 (stereo unspecified),.,-,-,-,-,-
SMILES,D1 potentiator,DRD3 antagonist,ERG-DNA inh,D1 antag,D3 ag,D1 agonist
COc1ccc(Oc2ncc(CN3CCN(c4ccccc4)CC3)s2)cc1,-,-,-,-,35,-
COc1ccc(C2=NN(C(=O)CSc3nnc(C)c(=O)n3N)C(c3ccco3)C2)cc1 (stereo unspecified),-,-,-,-80,-,-
O=C(C1CCCCC1)N(Cc1ccccc1)c1ccccn1,-,-,-,-,-,-
O=C(Nc1ccccc1C(=O)NCCCN1CCOCC1)c1ccccc1,-,-,-,-,-,-
CCn1cc(C(=O)NCCc2ccc(C)cc2)c(=O)c2cc(S(=O)(=O)N3CCc4ccccc4C3)ccc21,-,.,-,-,-,-
CCOC(=O)CC(=O)CSc1nc2ccccc2c(=O)n1CCc1ccc(S(N)(=O)=O)cc1,-,.,-,-,-,-
O=C(NCc1nnc(SCC(=O)N2CCc3ccccc32)o1)c1ccco1,-,-,-,-,-,-
Cc1ccc(C(=O)Nc2cnc3ccccc3c2)cc1,-,-,-,-,-,-
CCOC(=O)c1[nH]c2ccc(OC)cc2c1NC(=O)C(C)N1CCC2(CC1)OCCO2 (stereo unspecified),-,.,.,-,.,-
CCOC(=O)C1CCN(CCC(=O)Nc2ccc(C)cc2)CC1,-,-,-,-,-,-
CCC(C)N1C(=O)/C(=C/c2c(NCCCOC(C)C)nc3c(C)cccn3c2=O)SC1=S (stereo unspecified),-,-,-,-,-,81
c1ccc(OCCCc2nc(-c3ccncc3)no2)cc1,-,-52,.,-,-,-
C#CCOCCOCCOCCNc1nc(N2CCN(C(=O)CCCCCCCCCCNC(=O)[C@@H](CCSC)n3cc(CCO)nn3)CC2)nc(N2CCN(C(=O)CCCCCCCCCCNC(=O)[C@H](CO)n3cc(CCCCCN)nn3)CC2)n1,-,-,-,-39,-,-
O=C(NCCCN1CCOCC1)c1ccc(CNS(=O)(=O)c2ccc(Br)cc2)cc1,-,-,-,-,-,-
Nc1nc(N)c(N=Nc2ccccc2)c(=O)[nH]1,.,-,-,.,-,.
CN(C)CCCN(C(=O)C1=COCCO1)c1nc2ccc(Br)cc2s1,-,-,-,-41,-,68
S=C(NCc1ccc(Cl)cc1)Nc1ccncc1,-,-,-,-43,-,-
CC(O)CNc1nc2sc3c(c2c(=O)n1Cc1ccco1)CCCCC3 (stereo unspecified),-,-,-,-,-,34
Cc1ccc(C2=NN(CC(=O)NCc3cccnc3)C(=O)CC2)cc1,-,.,.,-,.,-
Cc1nc2ccc(NC(=O)c3cccs3)cc2s1,-,-,-,-,-,-
CN(C)S(=O)(=O)c1ccc(NC(=O)C2CC3C=CC2C3)cc1 (stereo unspecified),-,-,.,-30,-,-
Cc1ccc(S(=O)(=O)N2CCOCC2)cc1NC(=O)COC(=O)CCOc1ccc(C(C)(C)C)cc1,-,-,-,-,-,-
O=C(NCCCOc1cccc(CN2CCCCC2)c1)c1ccc(Cl)c(Cl)c1,-,-98.3,-,-,-,-
COc1ccc(OC)c(NC(=O)c2ccc(-c3csc(C)n3)cc2)c1,-,-,-,-,-,-
COC(=O)c1cccc(C23CC4(C2)[C@H](CN(Cc2ccc(-c5ccccc5)cc2)[C@@H]4c2ccccc2)C3c2ccc(Cl)nc2)c1 (stereo partly specified),-,-,-,-36,-,-
SMILES,D1 potentiator,DRD3 antagonist,ERG-DNA inh,D1 antag,D3 ag,D1 agonist
CCOC(=O)/C(C#N)=C/C=C1/C=CC=CN1C,-,-,-,-,-,-
CCOC(=O)Cn1c(=N)n(CCOc2ccc3ccccc3c2)c2ccccc21,-,-,-,-,-,32
CC(=O)c1cc(CN2CCN(Cc3ccc(C)cc3)C(CCO)C2)cs1 (stereo unspecified),-,-86,-,-,-,-
Cc1cc(NS(=O)(=O)c2ccc(NC(=O)CN3C(=O)c4ccccc4C3=O)cc2)nc(C)n1,-,-,-,-,-,-
COc1cccc(-n2ccnc2SCC(=O)Nc2ccccc2F)c1,-,-,-,-37,-,-
O=S(=O)(Nc1cccc(-c2ccc(N3CCOCC3)nn2)c1)c1ccccc1C(F)(F)F,-,.,-,-,-,-
CCc1ccc(C(=O)COC(=O)C(Cc2ccccc2)NC(=O)C2CCC(C)CC2)cc1 (stereo unspecified),-,-,-,-31.4,-,-
